Inconclusive results are not listed. Activity calls are given as the source filed them. The call rests on the fitted dose curve; in most records, active means well fitted cell-killing curve with a large enough effect; inconclusive means small, poorly fitted or top-dose-only effect; inactive means no such curve, though single readings can be large or run the other way.
Experiment: qHTS of pediatric cancer cell lines to identify multiple opportunities for drug repurposing: Primary screen for Rh41 cells (AID 1347108); further: nearly all actives have a fitted effect of over 70% in size;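 on activity change, negative = cytotoxic: luminescence drop marks cytotoxic hits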
Settings: Rh41 rhabdomyosarcoma viability, CellTiter-Glo luminescence, 48 h; series mostly up to 46 µM; activity change, negative = cytotoxic: at the top concentration
Procedure, shortened: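 Cells plated at 500-1,000/well in growth medium, compounds added after 5 h. MIPE tested at 11 points (from 0.78 nM), NPC at 8 points (from 0.59 nM). CellTiter-Glo luminescence after 48 h; concentration-response curves from primary screen.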
Potency means the concentration at half of the fitted maximal effect.

| SMILES | activity change, negative = cytotoxic | Potency |
| --- | --- | --- |
| CCN(CC)C(C)C(=O)c1ccccc1 (stereo unspecified) | 36.2% (inactive) | – |
| CC(C)[N+](C)(CCC(C(N)=O)(c1ccccc1)c1ccccc1)C(C)C | -2.89% (inactive) | – |
| CC(=O)OC1(c2ccccc2)CCN(CCc2ccccc2)CC1 | – | 49.5 µM (active) |
| CC(Cc1ccccc1)NCCCCl (stereo unspecified) | 33.9% (inactive) | – |
| COP(=S)(OC)Oc1ccc(S(N)(=O)=O)cc1 | 28.4% (inactive) | – |
| C[C@@H]1CC[C@H]2[C@@H](C)C(=O)O[C@@H]3O[C@@]4(C)CC[C@@H]1[C@]32OO4 | -2% (inactive) | – |
| COc1cc(N)c(Cl)cc1C(=O)NC1CN2CCC1CC2 (stereo unspecified) | 13.3% (inactive) | – |
| Sc1ccccc1Cl | 8.99% (inactive) | – |
| CCC1(c2cccc(O)c2)CCCCN(C)C1 (stereo unspecified) | 1.35% (inactive) | – |
| CCC(=O)C(CCN(C)C)(c1ccccc1)c1ccccc1 | 4.37% (inactive) | – |
| CCC1(c2ccccc2)CCC(=O)NC1=O (stereo unspecified) | 24.4% (inactive) | – |
| Cc1nnc2n1-c1sc(CCC(=O)N3CCOCC3)cc1C(c1ccccc1Cl)=NC2 | 5.9% (inactive) | – |
| O=C(CCCCl)c1ccc(F)cc1 | 25.5% (inactive) | – |
| C=CCN1CC[C@]23CCCC[C@H]2[C@H]1Cc1ccc(O)cc13 | -1.38% (inactive) | – |
| CCOC(C(=O)OCCN(C)C)(c1ccccc1)c1ccccc1 | 22% (inactive) | – |
| OC(c1ccccc1)(c1ccccc1)C1CCNCC1 | 22.6% (inactive) | – |
| CC[C@]1(O)CC[C@H]2[C@@H]3CCC4=CCCC[C@@H]4[C@H]3CC[C@@]21C | -12.3% (inactive) | – |
| CNC(=O)NC(O)C(Cl)(Cl)Cl (stereo unspecified) | 6.37% (inactive) | – |
| COc1cc(C[C@@H](C)N)c(OC)cc1C | 1.85% [at 92.7 µM] (inactive) | – |
| Oc1ccc2[nH]cc(CCCCN3CC=C(c4ccccc4)CC3)c2c1 | -6.99% (inactive) | – |
| CCN1CCCC1CNC(=O)C(O)(c1ccccc1)c1ccccc1 (stereo unspecified) | 24.9% (inactive) | – |

Reference: PubChem BioAssay (NCATS)
